Data on 19 compounds can be found in the supplement of paper PMC7556523.

For assay [1], the system named is Sporothrix brasiliensis CBS 133006. The experiment in a line: growth inhibition relative to untreated control; higher = more growth inhibition (more antifungal activity), active = 80 or more; extreme values may be limits of the assay. The following applies: 1 µM; 48 h. The procedure, abridged:
(§1)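 Each value is the percent growth inhibition compared with cells left untreated. Reference isolates were grown as yeast-form cells in brain heart infusion broth with 2% glucose for 7 days at 36°C, then exposed at 1 x 10^5 CFU/ml to library compounds at a final 1 μM for 48 h at 35°C in 5% CO2. Growth was inspected visually under an inverted light microscope and quantified by spectrophotometric readings, with runs in quadruplicate.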

The subject of assay [2] is Sporothrix schenckii ATCC 32286. Described as above. The following applies: 1 µM; 48 h. The essentials:
as §1

Values without a mark were called inactive.

Turning to `CNC1C(OC2C(OC3C(O)C(O)C(N=C(N)N)C(O)C3N=C(N)N)OC(C)C2(O)C=O)OC(CO)C(O)C1O` (stereo not drawn), the growth inhibition in assay [1] is 6%; in assay [2] it was 0%.

With `NS(=O)(=O)c1cccc(-c2ccc3ncc(N4CCOCC4)nc3c2)c1`, the growth inhibition was 17% in assay [1] and 0% in assay [2].

For the compound `NCCC(O)C(=O)N[C@@H]1C[C@H](N)[C@@H](OC2O[C@H](CN)[C@@H](O)[C@H](O)[C@H]2O)[C@H](O)C1OC1O[C@H](CO)[C@@H](O)[C@H](N)[C@H]1O` (stereo partly drawn), the growth inhibition in assay [1] is 9.25%; in assay [2] it was 1%.

With `Cc1cc(C)cc(COc2ccc3c(C)c(CCC(=O)O)c(=O)oc3c2C)c1`, the growth inhibition in assay [1] was 3.75%; in assay [2], 1.5%.

As for `COC(=O)Nc1nc2cc(C(=O)c3ccccc3)ccc2[nH]1`, the growth inhibition in assay [1] is 3.75%; in assay [2], 16%.

For the compound `COc1ccccc1C(C)NCC(=O)Nc1cc(C(F)(F)F)ccc1Cl` (stereo not drawn), the growth inhibition in assay [1] is 9.75%; in assay [2] it was 0%.

On to `O=C(NC1CC1)c1ccc(CSCc2ccccc2Cl)o1`, for which the results for the growth inhibition in assay [1] and in assay [2] were 6.25% and 2%, respectively.

As to `CC(C)(C)OC(=O)N1CCC(Cn2nc(-c3cnc4ccccc4c3)c3c(N)ncnc32)CC1`, the growth inhibition was 21.2% in assay [1] and 4.5% in assay [2].

As to `CCOC(=O)c1noc(N)c1-c1ccccc1`, the growth inhibition in assay [1] is 16.5%; in assay [2], 0%.

In the case of `O=C(OCc1ccccc1)N1CCC(c2cc(-c3ccncc3)c(-c3ccc(F)cc3)[nH]2)CC1`, the growth inhibition was 5.25% in assay [1] and 13.2% in assay [2].

In the case of `Cc1cc2ccccc2n1CC(=O)N1CC(C(=O)N2CCCCC2)Oc2ccccc21` (stereo not drawn), the growth inhibition in assay [1] is 14.8%; in assay [2], 10.8%.

With `O=C(C1CCN(c2nnnn2-c2ccccc2)CC1)N1CCc2ccccc2C1`, the figures for the growth inhibition in assay [1] and in assay [2] were 2.5% and 3%, respectively.

Turning to `CC(C(=O)N1CCCC1)N1CCN(S(=O)(=O)c2ccc(C(C)(C)C)cc2)CC1` (stereo not drawn), the figures for the growth inhibition in assay [1] and in assay [2] were 37.5% and 7%, respectively.

Take `CC(c1cc(Cl)cc(Cl)c1)N(C)c1ncc2c(N)nc(N)nc2n1` (stereo not drawn): the growth inhibition is 11.2% in assay [1] and 16.5% in assay [2].

For `C[C@@H]1[C@H](O)[C@@H](C)/C=C/C=C/C=C/C=C/C=C/C=C/C=C/[C@H](O[C@@H]2O[C@H](C)[C@@H](O)[C@H](N)[C@@H]2O)C[C@@H]2O[C@](O)(C[C@@H](O)C[C@@H](O)[C@H](O)CC[C@@H](O)C[C@@H](O)CC(=O)O[C@H]1C)C[C@H](O)[C@H]2C(=O)O`, the growth inhibition is 24% in assay [1] and 16% in assay [2].

`COc1nc2ccc(Br)cc2cc1[C@@H](c1ccccc1)[C@@](O)(CCN(C)C)c1cccc2ccccc12`: the growth inhibition in assay [1] is 21.5%; in assay [2], 17.8%.

As to `Brc1c(-c2ccc3c(c2)OCO3)nc2ncccn12`, the results for the growth inhibition in assay [1] and in assay [2] were 19.5% and 27.8%, respectively.

Regarding `O=C(C(Cc1c[nH]c2ccccc12)NS(=O)(=O)c1ccc(Cl)cc1)N1CCCCC1` (stereo not drawn), the growth inhibition is 5.75% in assay [1] and 4% in assay [2].

As to `O=C(NCCN1CCCC1)c1cc(NCCN2CCOCC2)nc2ccc(Cl)cc12`, the growth inhibition is 4.5% in assay [1] and 0% in assay [2].
